Test in all cases: DAPPL (digital affinity profiling via proximity ligation, sequencing); 10 mM Tris-HCl pH 7.5, 50 mM NaCl, 1 mM DTT, 4% glycerol, room temperature, 30 min; GST-TFs on glutathione beads, 16-mer random dsDNA library, 0.1% formaldehyde crosslink after washing; high values mean tight binding
The target in test [1] is T1, FEV (Homo sapiens, UniProt Q99581 1-238).
T1 sequence: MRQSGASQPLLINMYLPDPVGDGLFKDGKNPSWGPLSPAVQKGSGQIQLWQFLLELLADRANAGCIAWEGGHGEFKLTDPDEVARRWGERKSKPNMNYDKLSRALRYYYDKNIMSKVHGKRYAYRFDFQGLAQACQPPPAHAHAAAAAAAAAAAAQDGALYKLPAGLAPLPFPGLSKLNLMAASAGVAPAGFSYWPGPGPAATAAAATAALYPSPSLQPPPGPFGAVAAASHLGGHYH
To be noted: protein: recombinant; tags: N-terminal GST; dsDNA, one strand shown. An outline of the steps: (§1)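 After expression in yeast as GST fusions, human transcription factors were bound to glutathione beads, DNA-barcoded and mixed with a tag-only sample. The pools were incubated with 200 nmole of a 16-mer random double-stranded DNA library in Tris/NaCl/DTT/glycerol buffer (30 min, room temperature), washed and crosslinked with 0.1% formaldehyde. Proximity ligation with BsaI/T4 ligase ran for 1 h at 37 °C, before PCR amplification and sequencing on an Illumina NextSeq500. Binding signal is a hexamer's read frequency for a factor divided by its frequency for the tag-only sample.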

Test [2] addresses ETV5 (Homo sapiens, UniProt P41161 1-510). To be noted: protein: recombinant; tags: N-terminal GST; dsDNA, one strand shown. An outline of the steps: as §1
Test [3] addresses HSF1 (Homo sapiens, UniProt Q00613 1-529). To be noted: protein: recombinant; tags: N-terminal GST; chain copies: 3; dsDNA, one strand shown. Put shortly: as §1
Test [4] has as its target T2, SPIC (Homo sapiens, UniProt Q8N5J4 1-248).
T2 sequence: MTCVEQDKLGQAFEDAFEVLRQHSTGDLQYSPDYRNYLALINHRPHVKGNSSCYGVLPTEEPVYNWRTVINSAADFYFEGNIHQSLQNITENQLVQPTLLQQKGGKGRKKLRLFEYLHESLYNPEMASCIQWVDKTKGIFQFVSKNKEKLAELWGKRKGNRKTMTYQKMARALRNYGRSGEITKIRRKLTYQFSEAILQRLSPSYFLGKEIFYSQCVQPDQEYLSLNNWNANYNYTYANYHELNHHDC
To be noted: protein: recombinant; tags: N-terminal GST; dsDNA, one strand shown. An outline of the steps: as §1

Test [5] addresses ELF4 (Homo sapiens, UniProt Q99607 1-663). To be noted: protein: recombinant; tags: N-terminal GST; dsDNA, one strand shown. An outline of the steps: as §1
Test [6] addresses T3, ELK4 (Homo sapiens, UniProt P28324-2 1-405).
T3 sequence: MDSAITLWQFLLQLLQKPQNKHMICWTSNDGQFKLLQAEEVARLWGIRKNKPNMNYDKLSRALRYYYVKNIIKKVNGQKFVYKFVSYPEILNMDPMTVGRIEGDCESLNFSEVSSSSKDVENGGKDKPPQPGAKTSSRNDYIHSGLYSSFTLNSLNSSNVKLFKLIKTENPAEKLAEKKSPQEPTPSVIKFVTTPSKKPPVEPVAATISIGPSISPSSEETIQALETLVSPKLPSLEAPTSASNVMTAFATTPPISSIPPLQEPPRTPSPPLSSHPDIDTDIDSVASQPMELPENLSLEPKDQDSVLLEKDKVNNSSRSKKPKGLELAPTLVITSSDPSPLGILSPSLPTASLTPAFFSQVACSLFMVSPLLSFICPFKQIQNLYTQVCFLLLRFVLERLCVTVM
To be noted: protein: recombinant; tags: N-terminal GST; dsDNA, one strand shown. An outline of the steps:
as §1

Test [7] has as its target T4, ETV2 (Homo sapiens, UniProt O00321 1-342).
T4 sequence: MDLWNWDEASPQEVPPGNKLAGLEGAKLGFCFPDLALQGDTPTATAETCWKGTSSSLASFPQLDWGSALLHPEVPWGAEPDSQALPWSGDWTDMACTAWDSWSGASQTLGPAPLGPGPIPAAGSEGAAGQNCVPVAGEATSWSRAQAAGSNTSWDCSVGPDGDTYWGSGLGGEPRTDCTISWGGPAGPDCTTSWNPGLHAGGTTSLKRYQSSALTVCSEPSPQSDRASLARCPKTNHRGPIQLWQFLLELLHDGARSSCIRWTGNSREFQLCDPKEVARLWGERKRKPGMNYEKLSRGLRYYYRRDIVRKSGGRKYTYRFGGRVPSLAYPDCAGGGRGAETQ
To be noted: protein: recombinant; tags: N-terminal GST; dsDNA, one strand shown. Put shortly:
as §1

Test [8] deals with T5, ELF3 (Homo sapiens, UniProt P78545 1-371).
T5 sequence: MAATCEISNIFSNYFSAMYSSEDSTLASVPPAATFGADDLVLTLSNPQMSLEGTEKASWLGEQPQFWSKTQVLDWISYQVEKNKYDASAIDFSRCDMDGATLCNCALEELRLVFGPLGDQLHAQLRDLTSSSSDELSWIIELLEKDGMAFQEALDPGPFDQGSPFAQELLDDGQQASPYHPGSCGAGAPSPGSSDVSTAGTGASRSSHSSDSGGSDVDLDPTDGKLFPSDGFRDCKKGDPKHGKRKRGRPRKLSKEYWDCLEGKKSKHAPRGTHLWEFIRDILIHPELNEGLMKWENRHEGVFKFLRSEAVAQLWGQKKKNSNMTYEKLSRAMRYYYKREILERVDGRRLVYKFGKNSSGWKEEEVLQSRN
To be noted: protein: recombinant; tags: N-terminal GST; dsDNA, one strand shown. An outline of the steps:
as §1

The target in test [9] is CRX (Homo sapiens, UniProt O43186 1-299). To be noted: protein: recombinant; tags: N-terminal GST; dsDNA, one strand shown. An outline of the steps: as §1
CRX, sequence (O43186 whole entry): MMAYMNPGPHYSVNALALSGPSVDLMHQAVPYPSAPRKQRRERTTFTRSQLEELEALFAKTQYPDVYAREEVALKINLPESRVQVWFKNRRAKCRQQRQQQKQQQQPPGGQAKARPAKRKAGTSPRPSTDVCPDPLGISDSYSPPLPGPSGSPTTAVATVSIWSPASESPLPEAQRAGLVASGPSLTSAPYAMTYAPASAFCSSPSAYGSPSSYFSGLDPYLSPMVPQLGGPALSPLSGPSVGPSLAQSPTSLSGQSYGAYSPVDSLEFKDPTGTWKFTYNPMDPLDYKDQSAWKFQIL
Test [10] addresses ETV1 (Homo sapiens, UniProt P50549 1-477). To be noted: protein: recombinant; tags: N-terminal GST; dsDNA, one strand shown. Put shortly: as §1
Test [11] deals with T6, ERF (Homo sapiens, UniProt P50548 1-548).
T6 sequence: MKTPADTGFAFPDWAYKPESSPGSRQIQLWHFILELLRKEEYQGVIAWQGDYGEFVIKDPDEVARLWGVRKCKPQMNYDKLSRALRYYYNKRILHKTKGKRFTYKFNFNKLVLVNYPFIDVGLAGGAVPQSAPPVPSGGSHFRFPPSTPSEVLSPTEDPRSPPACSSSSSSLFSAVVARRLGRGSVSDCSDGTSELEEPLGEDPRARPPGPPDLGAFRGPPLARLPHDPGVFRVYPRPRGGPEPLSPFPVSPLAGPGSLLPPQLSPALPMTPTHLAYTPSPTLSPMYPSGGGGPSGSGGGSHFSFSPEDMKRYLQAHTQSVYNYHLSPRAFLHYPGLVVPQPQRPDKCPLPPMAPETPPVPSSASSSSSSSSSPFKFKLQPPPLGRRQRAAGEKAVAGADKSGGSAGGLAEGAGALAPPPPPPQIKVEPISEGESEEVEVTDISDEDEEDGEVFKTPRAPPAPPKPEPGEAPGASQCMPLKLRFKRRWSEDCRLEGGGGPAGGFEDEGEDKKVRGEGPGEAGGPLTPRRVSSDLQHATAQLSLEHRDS
To be noted: protein: recombinant; tags: N-terminal GST; dsDNA, one strand shown. An outline of the steps: as §1

In test [12] the target is T7, ETV3L (Homo sapiens, UniProt Q6ZN32 1-361).
T7 sequence: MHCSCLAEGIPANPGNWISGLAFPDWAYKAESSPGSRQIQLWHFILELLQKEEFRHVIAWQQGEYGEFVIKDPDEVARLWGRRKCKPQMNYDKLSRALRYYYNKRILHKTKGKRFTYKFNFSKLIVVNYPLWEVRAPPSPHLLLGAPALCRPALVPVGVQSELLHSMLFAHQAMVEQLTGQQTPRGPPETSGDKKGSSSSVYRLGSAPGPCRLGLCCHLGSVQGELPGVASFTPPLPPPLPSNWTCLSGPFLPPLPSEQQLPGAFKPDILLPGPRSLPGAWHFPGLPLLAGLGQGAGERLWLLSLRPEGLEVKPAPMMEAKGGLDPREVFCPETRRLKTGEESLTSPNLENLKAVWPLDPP
To be noted: protein: recombinant; tags: N-terminal GST; dsDNA, one strand shown. An outline of the steps:
as §1

The target in test [13] is T8, ETS2 (Homo sapiens, UniProt P15036 1-469).
T8 sequence: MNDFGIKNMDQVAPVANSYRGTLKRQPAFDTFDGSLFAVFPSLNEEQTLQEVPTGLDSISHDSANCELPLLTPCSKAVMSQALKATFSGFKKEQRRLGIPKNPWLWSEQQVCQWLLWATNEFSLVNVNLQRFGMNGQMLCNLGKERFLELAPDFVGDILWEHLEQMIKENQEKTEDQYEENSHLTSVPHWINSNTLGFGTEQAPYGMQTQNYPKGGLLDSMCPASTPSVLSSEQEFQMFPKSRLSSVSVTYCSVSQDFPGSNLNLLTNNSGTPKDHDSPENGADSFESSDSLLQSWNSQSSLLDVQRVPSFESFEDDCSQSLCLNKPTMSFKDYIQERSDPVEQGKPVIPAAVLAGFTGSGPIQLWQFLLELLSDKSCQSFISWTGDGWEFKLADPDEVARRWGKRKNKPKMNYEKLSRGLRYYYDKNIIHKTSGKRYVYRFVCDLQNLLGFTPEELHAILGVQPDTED
To be noted: protein: recombinant; tags: N-terminal GST; dsDNA, one strand shown. Put shortly:
as §1

The target of test [14] is T9, SPDEF (Homo sapiens, UniProt O95238 1-335).
T9 sequence: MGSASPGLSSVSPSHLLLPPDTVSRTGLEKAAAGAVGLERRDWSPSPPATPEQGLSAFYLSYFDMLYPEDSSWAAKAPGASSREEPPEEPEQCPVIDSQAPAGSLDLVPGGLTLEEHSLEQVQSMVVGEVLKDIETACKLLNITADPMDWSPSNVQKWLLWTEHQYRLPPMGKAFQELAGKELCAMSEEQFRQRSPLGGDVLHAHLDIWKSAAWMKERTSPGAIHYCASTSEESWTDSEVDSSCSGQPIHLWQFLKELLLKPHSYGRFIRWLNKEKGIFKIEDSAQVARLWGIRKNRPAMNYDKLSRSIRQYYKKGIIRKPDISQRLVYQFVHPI
To be noted: protein: recombinant; tags: N-terminal GST; dsDNA, one strand shown. Put shortly: as §1

The target of test [15] is T10, ETV7 (Homo sapiens, UniProt Q9Y603 1-341).
T10 sequence: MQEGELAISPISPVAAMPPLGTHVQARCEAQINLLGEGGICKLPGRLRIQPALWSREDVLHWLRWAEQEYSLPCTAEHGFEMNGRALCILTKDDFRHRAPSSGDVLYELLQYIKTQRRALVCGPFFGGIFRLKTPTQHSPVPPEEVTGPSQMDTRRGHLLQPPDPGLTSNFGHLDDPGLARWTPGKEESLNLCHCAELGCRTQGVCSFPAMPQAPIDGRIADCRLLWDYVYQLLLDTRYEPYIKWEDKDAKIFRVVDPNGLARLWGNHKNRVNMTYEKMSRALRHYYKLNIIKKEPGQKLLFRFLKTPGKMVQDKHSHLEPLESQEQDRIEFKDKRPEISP
To be noted: protein: recombinant; tags: N-terminal GST; dsDNA, one strand shown. An outline of the steps: as §1

Test [16] addresses T11, ELF5 (Homo sapiens, UniProt Q9UKW6-2 1-255).
T11 sequence: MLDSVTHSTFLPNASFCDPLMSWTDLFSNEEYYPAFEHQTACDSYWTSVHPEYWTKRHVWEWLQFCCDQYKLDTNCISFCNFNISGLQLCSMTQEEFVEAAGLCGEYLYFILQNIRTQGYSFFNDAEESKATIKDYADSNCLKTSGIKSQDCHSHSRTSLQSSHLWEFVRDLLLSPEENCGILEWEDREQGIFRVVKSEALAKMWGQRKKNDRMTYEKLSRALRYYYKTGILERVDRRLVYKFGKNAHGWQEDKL
To be noted: protein: recombinant; tags: N-terminal GST; dsDNA, one strand shown. Put shortly: as §1

Test [17] deals with T12, ETV3 (Homo sapiens, UniProt P41162-2 1-143).
T12 sequence: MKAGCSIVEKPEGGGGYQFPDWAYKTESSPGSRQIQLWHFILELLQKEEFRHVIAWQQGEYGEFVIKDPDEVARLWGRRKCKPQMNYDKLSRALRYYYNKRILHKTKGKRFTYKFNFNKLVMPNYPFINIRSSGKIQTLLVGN
To be noted: protein: recombinant; tags: N-terminal GST; dsDNA, one strand shown. Put shortly: as §1

The target in test [18] is ETV6 (Homo sapiens, UniProt P41212 1-452). To be noted: protein: recombinant; tags: N-terminal GST; dsDNA, one strand shown. An outline of the steps: as §1
ETV6, sequence (P41212 whole entry): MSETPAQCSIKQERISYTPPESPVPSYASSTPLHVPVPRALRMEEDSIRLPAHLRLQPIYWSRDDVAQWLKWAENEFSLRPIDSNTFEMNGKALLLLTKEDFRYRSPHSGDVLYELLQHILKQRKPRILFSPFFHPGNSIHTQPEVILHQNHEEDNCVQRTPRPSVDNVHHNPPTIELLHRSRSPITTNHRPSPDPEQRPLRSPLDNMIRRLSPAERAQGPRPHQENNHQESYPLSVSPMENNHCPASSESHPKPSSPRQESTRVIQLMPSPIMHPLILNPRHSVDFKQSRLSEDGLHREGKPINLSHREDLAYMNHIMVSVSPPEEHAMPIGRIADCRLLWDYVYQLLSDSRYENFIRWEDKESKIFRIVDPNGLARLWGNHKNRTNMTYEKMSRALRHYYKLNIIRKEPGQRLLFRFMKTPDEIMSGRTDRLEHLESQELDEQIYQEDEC

ELF4, sequence (Q99607 whole entry): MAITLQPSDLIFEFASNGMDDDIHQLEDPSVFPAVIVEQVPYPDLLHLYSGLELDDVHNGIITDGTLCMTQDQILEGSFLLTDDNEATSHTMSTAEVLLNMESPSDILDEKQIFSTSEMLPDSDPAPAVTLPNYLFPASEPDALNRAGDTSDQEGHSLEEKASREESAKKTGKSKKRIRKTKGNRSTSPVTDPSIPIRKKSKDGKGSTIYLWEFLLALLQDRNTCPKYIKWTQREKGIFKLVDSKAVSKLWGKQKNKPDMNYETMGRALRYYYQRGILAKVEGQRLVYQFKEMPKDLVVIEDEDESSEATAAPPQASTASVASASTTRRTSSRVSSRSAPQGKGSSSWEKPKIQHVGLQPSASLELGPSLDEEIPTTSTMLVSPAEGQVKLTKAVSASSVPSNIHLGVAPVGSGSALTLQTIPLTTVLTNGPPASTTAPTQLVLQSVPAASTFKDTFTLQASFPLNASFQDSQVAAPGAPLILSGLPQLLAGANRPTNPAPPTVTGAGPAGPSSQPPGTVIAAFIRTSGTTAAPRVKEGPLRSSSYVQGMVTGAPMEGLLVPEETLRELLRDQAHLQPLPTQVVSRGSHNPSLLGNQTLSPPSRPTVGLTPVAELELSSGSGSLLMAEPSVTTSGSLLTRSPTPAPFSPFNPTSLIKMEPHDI
ETV1, sequence (P50549 whole entry): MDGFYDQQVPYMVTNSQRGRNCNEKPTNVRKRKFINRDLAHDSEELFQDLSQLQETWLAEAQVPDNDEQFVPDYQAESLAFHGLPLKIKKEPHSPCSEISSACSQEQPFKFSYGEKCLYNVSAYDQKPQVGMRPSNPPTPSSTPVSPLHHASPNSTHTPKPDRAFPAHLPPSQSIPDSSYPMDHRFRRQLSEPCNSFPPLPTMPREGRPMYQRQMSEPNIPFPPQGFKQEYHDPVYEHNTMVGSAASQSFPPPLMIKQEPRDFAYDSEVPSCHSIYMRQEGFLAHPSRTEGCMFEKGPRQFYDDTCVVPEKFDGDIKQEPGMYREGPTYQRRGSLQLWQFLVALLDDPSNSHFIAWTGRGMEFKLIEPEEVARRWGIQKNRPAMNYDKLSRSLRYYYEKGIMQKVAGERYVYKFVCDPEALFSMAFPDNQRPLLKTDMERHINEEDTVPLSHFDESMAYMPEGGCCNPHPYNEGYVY
ETV5, sequence (P41161 whole entry): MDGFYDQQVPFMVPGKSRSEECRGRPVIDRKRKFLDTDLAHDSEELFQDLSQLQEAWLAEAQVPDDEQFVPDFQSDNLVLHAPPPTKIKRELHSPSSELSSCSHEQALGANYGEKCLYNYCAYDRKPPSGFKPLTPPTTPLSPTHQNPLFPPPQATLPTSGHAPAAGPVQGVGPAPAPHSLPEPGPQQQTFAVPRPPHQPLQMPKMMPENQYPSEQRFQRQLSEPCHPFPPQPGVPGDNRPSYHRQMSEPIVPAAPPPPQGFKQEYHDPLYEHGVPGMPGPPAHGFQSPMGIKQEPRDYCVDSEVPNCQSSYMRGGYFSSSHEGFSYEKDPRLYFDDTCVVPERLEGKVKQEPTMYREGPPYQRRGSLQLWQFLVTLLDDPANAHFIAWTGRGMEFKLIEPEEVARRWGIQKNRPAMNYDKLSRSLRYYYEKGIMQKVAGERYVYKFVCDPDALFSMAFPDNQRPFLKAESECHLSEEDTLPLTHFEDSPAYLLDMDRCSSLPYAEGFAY
HSF1, sequence (Q00613 whole entry): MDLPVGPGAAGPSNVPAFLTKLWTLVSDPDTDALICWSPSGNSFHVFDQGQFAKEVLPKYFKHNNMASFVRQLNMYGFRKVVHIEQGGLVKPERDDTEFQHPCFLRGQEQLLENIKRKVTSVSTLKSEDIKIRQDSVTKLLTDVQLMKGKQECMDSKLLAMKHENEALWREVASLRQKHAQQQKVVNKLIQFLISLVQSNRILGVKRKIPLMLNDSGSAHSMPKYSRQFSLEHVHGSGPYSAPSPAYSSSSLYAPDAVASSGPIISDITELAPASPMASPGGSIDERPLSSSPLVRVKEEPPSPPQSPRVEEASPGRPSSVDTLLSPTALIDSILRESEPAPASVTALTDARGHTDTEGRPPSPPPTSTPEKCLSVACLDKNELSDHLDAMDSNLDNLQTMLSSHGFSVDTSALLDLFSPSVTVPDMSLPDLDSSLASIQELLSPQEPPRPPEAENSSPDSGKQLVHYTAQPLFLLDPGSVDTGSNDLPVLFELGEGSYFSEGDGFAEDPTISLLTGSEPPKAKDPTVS

Take GTAATA: the binding signal was 1.11 fold enrichment (6-mer frequency, TF over GST control) in test [1]; 1.13 fold enrichment (6-mer frequency, TF over GST control) in test [2]; 1.24 fold enrichment (6-mer frequency, TF over GST control) in test [3]; 1.27 fold enrichment (6-mer frequency, TF over GST control) in [4]; 1.16 fold enrichment (6-mer frequency, TF over GST control) in test [5]; 1.27 fold enrichment (6-mer frequency, TF over GST control) in test [6]. Besides, the binding signal in test [7] is 1.09 fold enrichment (6-mer frequency, TF over GST control); in test [8], 1.22 fold enrichment (6-mer frequency, TF over GST control); in [9] it was 1.52 fold enrichment (6-mer frequency, TF over GST control); in [10], 1.13 fold enrichment (6-mer frequency, TF over GST control); in test [11], 1.12 fold enrichment (6-mer frequency, TF over GST control); in [12] it was 1.16 fold enrichment (6-mer frequency, TF over GST control). Further, the binding signal in test [13] is 1.11 fold enrichment (6-mer frequency, TF over GST control); in test [14], 1.16 fold enrichment (6-mer frequency, TF over GST control); in [15], 1.29 fold enrichment (6-mer frequency, TF over GST control); in test [16] it was 1.2 fold enrichment (6-mer frequency, TF over GST control); in test [17] it was 1.06 fold enrichment (6-mer frequency, TF over GST control); in test [18], 1.16 fold enrichment (6-mer frequency, TF over GST control).

Values taken from paper PMC7862700, “An all-to-all approach to the identification of sequence-specific readers for epigenetic DNA modifications on cytosine”.
